Sampled rows, rich in hits. Any-hit rate of the full collection: about 2.5%.
hiPSC survival = hiPSC single-cell survival enhancement | ATPlite luminescence; 100% = ROCK inhibitor wells, 0% = DMSO | survival enhancement, % at 20 µM | 360,000 tested, 0.044% active | AID 602274; in the data active = survival enhancement above about 18%;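 also: cells exposed to compounds for 16 hours before the ATP read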
CRFBP-R2 block = CRF-BP/CRF-R2 complex antagonism | HEK293 CRF-R2/CRF-BP, CRF-induced calcium fluorescence | inhibition, % at 11.8 µM | 350,000 tested, 0.59% active;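 active = inhibition of the ligand-induced calcium signal above about 50% at the single tested concentration, limit read from the data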
Cardio protect = modulators protecting cardiomyocytes from myocardial damage | H9c2 cardiomyocytes, H2O2 injury protection, ATPLite, 2 h | protection from H2O2 cell death, % at 20 µM | 360,000 tested, 0.63% active | AID 588492;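 active = compounds giving at least 50% protection of heart cells from peroxide-induced death in the single-dose screen, raw or plate-pattern-corrected value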;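 also: 0% = DMSO wells with peroxide and 100% = DMSO wells without peroxide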
SKN-1 inh = inhibitors of C. elegans SKN-1; C. elegans VP596 Pgst-4::GFP/RFP ratio, acrylamide-induced, 24 h; inhibition, % at 21.8 µM; 360,000 tested, 0.49% active; AID 624304;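 active = interference check ratio from 0.5 to 1.5 plus GFP to RFP signal ratio inhibition reaching or exceeding a fixed threshold, cut at about 30% in these data, passing the limit was not always enough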
CRFBP-R2 agonist = CRF-BP/CRF-R2 complex agonism; HEK293 CRF-R2/CRF-BP, calcium dye fluorescence (FLIPR); percent of saturating CRF peptide response; activation, % at 13.2 µM; 350,000 tested, 0.46% active;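 active = activation of at least 50%, plus an integration ratio under a set limit after plate pattern correction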;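 also: plate controls were neutral control wells without compound for no effect and CRF at EC100 for full effect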
H9c2 TAG inh = reduces triacylglycerol accumulation in H9c2 cells | inhibition, % at 12.5 µM | Nile Red lipid (TAG) fluorescence; cells loaded with 200 µM oleic acid | 230,000 tested, 0.66% active;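 active = pattern-corrected inhibition of lipid staining of at least 50% with the nuclear-stain viability signal not falling by more than 50%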;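 also: 0% = DMSO wells and 100% = triacsin C control wells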
Active calls of the source: *; x = no result given.

SMILES	hiPSC survival	CRFBP-R2 block	Cardio protect	SKN-1 inh	CRFBP-R2 agonist	H9c2 TAG inh
COc1cc([N+](=O)[O-])ccc1NC(=O)CSc1nccn1C	-1	8	19	6	1	16
Cc1ccccc1/C=N/N1CCN(c2ccccc2)CC1	1	-13	0	14	-1	x
CCn1cc(/C=C(\NC(=O)c2ccccc2)C(=O)NCCN2CCOCC2)c2ccccc21	4	-11	4	21	1	12
CCNC(=O)C[C@@H]1CC[C@@H]2NC[C@@H](O)COC[C@H]2O1	x	x	x	-2	x	x
O=C(CNS(=O)(=O)c1ccc([N+](=O)[O-])cc1)N/N=C/c1ccc(O)cc1O	0	-67	55*	-3	41	x
CCN1CCN(Cc2c(O)ccc3c2O/C(=C\c2ccc(C)cc2)C3=O)CC1	3	-54	3	2	54*	8
O=C(NC(=S)NCCc1ccccn1)c1ccccc1	0	19	-1	2	1	-6
O=C1NC[C@H](Cc2ccc(O)cc2)N(C[C@@H]2CCCN2C[C@H](Cc2ccccc2)N2C[C@H](Cc3ccccc3)N(CC3CCCCCC3)C(=O)C2=O)C1=O	0	x	x	-1	x	x
Cc1onc(-c2c(F)cccc2Cl)c1C(=O)Nc1nc2ccccc2[nH]1	8	-25	4	42*	2	-1
Cc1c(C)n(Cc2ccc(F)cc2)c2ccc(C(=O)N3CCN(c4ccccn4)CC3)cc12	2	-7	2	59*	1	x
O=C(C=Cc1cccs1)c1ccc(Cl)s1	-3	-31	-4	41*	0	4
O=S(=O)(Cc1ccc(Cl)cc1)Oc1ccc(Cl)cc1	-3	41	-4	46*	-2	-14
O=C(CSc1nc2sc3c(c2c(=O)n1-c1ccccc1)CCCC3)N/N=C/c1ccc(C(=O)O)cc1	0	-12	-1	7	0	x
CN1CCN(c2ccc(NC(=O)c3cc4ccccc4o3)cc2)CC1	0	6	-4	34	-1	x
Cc1cccc(NC(=O)CSCC(=O)N(C)Cc2c(F)cccc2Cl)c1	0	-1	-8	12	-1	-24
O=C(Nc1ccc(-n2cnnn2)cc1)c1cn2ccccc2n1	-1	-64	-12	-1	104*	-5
Cc1ccc2c(C)c(C(=O)N3CCN(C4CCS(=O)(=O)C4)CC3)oc2c1C (stereo unspecified)	0	3	2	-12	-3	-6
COc1ccc(CSc2nc3ccccc3c(=O)[nH]2)cc1F	1	-9	53*	-1	-1	5
Cc1ccc(C=NNc2nc3c([nH]2)c(=O)n(C)c(=O)n3C)cc1	3	-13	70*	15	-2	-7
COC(=O)[C@@]12C[C@@H](CC(=O)NCc3ccc(C)o3)C(=O)N(Cc3cccc4ccccc34)C1=CCC(C)(C)C2	x	x	x	-8	x	x
CC(C)CN1C(=O)CSCC1(C)C(=O)NC(C)C (stereo unspecified)	x	x	x	-6	x	x
CC(=NNC(=S)N(Cc1ccccn1)Cc1ccccn1)c1cnccn1	-2	0	44	7	-4	29
COc1ccc(Nc2nnc(-c3ccc(O)cc3)c3ccccc23)cc1C(N)=O	-1	18	57*	11	-1	0
O=C1N/C(=N/N=C/c2ccc(F)cc2)SC1c1ccccc1 (stereo unspecified)	0	52*	-9	14	-1	5
O=C(NCCCN1CCN(c2ccccc2F)CC1)Nc1ccc(F)cc1	-3	5	-3	26	-3	10
SMILES	hiPSC survival	CRFBP-R2 block	Cardio protect	SKN-1 inh	CRFBP-R2 agonist	H9c2 TAG inh
CCOC(=O)C(=CNCC(=O)O)C(=O)OCC	0	11	3	-2	0	x
CCC(OC(=O)c1ccc(S(C)(=O)=O)c([N+](=O)[O-])c1)C(=O)NC1C2CC3CC(C2)CC1C3 (stereo unspecified)	30*	x	-23	10	x	74
N#C/C(=C\c1ccc(-c2ccc(C(=O)O)cc2)o1)c1nc2ccccc2[nH]1	1	-237	16	13	141*	5
COc1cc(COCC(O)CN2C(C)CCCC2C)cc(OC)c1OC (stereo unspecified)	-1	6	-4	-1	0	9
CC(=O)Oc1cc(C(=O)OCC(=O)NC23CC4CC(CC(C4)C2)C3)cc(OC(C)=O)c1OC(C)=O	0	0	84*	6	0	4
O=[N+]([O-])c1ccc(N2CCc3ccccc3C2)cc1	2	1	12	44*	-3	-10
COc1cc(/C=C2\SC(=O)N(c3cccc(Cl)c3)C2=O)cc([N+](=O)[O-])c1O	0	54*	-18	8	-6	4
CN1CC=C2C(C#N)=C(N)C(C#N)(C#N)[C@H](c3cccc(Cl)c3)C2C1 (stereo partly specified)	0	5	-4	7	18	-34
Cc1cc(C(C2C(=O)CC(C)(C)CC2=O)C2C(=O)CC(C)(C)CC2=O)cc(C)c1OC(F)F	0	27	-6	11	59*	x
O=C(CNC(=O)c1nc[nH]c1C(=O)N1CCc2ccccc2C1)OCc1ccccc1	1	2	105*	-6	-1	0
Cc1cccc(NC(=S)NC(=O)c2oc3ccccc3c2C)n1	0	11	-19	4	-1	x
Cc1cc(C)cc(-n2c(C)cc(C(=S)N3CCOCC3)c2C)c1	0	57*	3	9	-2	x
CC(=O)O[C@]1(C(C)=O)CCC2C3C=C(C)C4=CC(=O)CC[C@]4(C)C3CC[C@@]21C (stereo partly specified)	-1	-2	-3	0	1	x
Cn1c(Cc2ccccc2)nnc1SCC(=O)Nc1ccccc1	0	3	3	6	-1	-15
COc1ccccc1N1C(=O)CC(Sc2ccccc2N)C1=O (stereo unspecified)	0	-11	10	0	-3	x
C=C1CCN(C(C)C(=O)OC)S(=O)(=O)c2ccccc21 (stereo unspecified)	8	-20	-4	16	9	55*
CC(C)Cn1c(N)c(C(=O)COC(=O)c2ccc(O)cc2O)c(=O)n(C)c1=O	0	-7	-13	4	-1	0
COc1ccc(Cl)cc1NC(=O)CN(C)C(=O)Cn1[nH]c(=O)c2ccccc2c1=O	0	1	84*	-8	0	25
COc1ccc(O)c(C(=O)c2cc(C#N)c(=O)n(-c3c(C)n(C)n(-c4ccccc4)c3=O)c2)c1	-3	-5	1	-2	86*	0
Nc1c(C(=O)c2ccccc2)sc2nsc(SCCN3CCCC3)c12	0	-80	-8	-7	102*	-41
Cc1ccc(N/C(N)=N/c2nc(C)cc(C)n2)cc1	-1	-48	-7	1	55*	x

Bioassay records deposited in PubChem BioAssay by Sanford-Burnham Center for Chemical Genomics.
